LMNA splice mod = LMNA splicing modulation | HeLa LMNA splicing GFP/RFP minigene ratio, 48 h | Potency, µM (highest dose often 46.1 µM), for inactives: top-dose ratio change, negative = inhibition, hits mostly inhibitors | 200,000 compounds, 0.01% hits | AID 1487; active = well fitted inhibition curve with a large enough effect in the signal ratio, with a control signal flat, not every such curve was filed as active; inconclusive = small, poorly fitted or top-dose-only effect, or effect the other way, or a change in a side signal; the % refers to the signal ratio; also: % is scaled to controls: 0 for no effect and ±100 for the full control effect
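Read-out is the ratio of GFP to DsRed2 object intensity, acquired by 488 nm laser-scanning cytometry on HeLa lamin A-EGFP minigene reporter cells. Compound incubation 48 hrs at 37 °C in Opti-MEM with 2% FBS; DMSO 0.5% final.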
HTT aggregate = reduces HttQ103-GFP aggregates in PC12 cells | PC12 HttQ103-GFP aggregates, Acumen cytometry, 40 h | Potency, µM (highest dose often 46.1 µM), for inactives: top-dose activity change, negative = inhibition, hits mostly inhibitors | 220,000 compounds, 1.1% hits; active = well fitted curve in the direction sought with a large enough effect; inconclusive = small, poorly fitted or top-dose-only effect, or another doubt; inactive = no such curve, though single readings can be large; an effect the other way counts as inactive or inconclusive; also: % is scaled to controls: 0 for no effect and ±100 for the full control effect; nearly all actives have a fitted effect of over 60% in size
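Aggregates are detected as GFP objects 1–25 µm with signal 6 STDEV over background in lysates of induced PC12 cells. These carry Huntingtin exon 1 with 103 glutamines fused to GFP under an ecdysone promoter; compounds titrated.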
HPGD block = HPGD (human) dehydrogenase inhibition | P15428 | purified HPGD, NADH fluorescence kinetic, PGE2 substrate | Potency, µM, inactives show at the top dose activity change, negative = inhibition, usual class: inhibitors | 150,000 compounds, 4.3% hits | AID 894; also: % is scaled to controls: 0 for no effect and ±100 for the full control effect
Target sequence (P15428 whole entry, looked up): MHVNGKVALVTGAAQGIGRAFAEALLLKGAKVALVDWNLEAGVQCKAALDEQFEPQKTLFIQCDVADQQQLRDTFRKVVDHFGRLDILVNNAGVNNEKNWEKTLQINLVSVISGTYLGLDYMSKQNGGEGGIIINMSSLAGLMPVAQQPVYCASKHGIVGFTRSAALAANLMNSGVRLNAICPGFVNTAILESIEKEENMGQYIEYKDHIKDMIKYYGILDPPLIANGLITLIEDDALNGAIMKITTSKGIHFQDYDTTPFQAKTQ
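NADH formation kinetics: reaction with 30 uM PGE2 and 1 mM NAD+ (final), 20 nM enzyme, Tris-HCl pH 8 with Tween 20, after 15 min compound preincubation at room temperature. Fluorescence change, last versus first of five reads.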
ALDH1A1 block = ALDH1A1 (human) enzyme inhibition; P00352; Purified ALDH1A1, NADH fluorescence, propionaldehyde substrate; Potency, µM (highest dose often 75.3 µM), without a hit: at the highest dose activity, negative = inhibition, usual class: inhibitors; 220,000 compounds, 7.3% hits;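 also: plate controls were no enzyme wells and a reference inhibitor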
Target sequence (P00352 whole entry, looked up): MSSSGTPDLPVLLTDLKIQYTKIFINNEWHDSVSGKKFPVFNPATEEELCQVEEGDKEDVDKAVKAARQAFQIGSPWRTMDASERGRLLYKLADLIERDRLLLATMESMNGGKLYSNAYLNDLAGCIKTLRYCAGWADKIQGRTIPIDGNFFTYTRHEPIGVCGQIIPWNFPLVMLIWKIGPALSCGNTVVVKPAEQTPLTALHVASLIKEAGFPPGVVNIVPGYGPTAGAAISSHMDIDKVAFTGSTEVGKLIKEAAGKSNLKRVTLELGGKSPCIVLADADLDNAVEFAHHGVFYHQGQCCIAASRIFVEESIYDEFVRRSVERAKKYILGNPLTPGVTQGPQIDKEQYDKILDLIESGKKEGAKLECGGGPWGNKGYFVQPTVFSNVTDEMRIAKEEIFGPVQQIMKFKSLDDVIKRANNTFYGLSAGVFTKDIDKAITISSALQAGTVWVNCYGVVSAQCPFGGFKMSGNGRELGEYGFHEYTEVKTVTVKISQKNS
HTT ATP protect = Huntington cell model cytoprotection by ATP luminescence; PC12 HTT-Q103 induced, cytoprotection, ATP luminescence, 40 h; Potency, µM (top dose mostly 56.4 µM), inactives show cytoprotection (ATP increase), hits mostly activators; 230,000 compounds, 0.14% hits; AID 1471; active = well fitted curve in the direction sought with a large enough effect; inconclusive = small, poorly fitted or top-dose-only effect, or another doubt; inactive = no such curve, though single readings can be large; an effect the other way counts as inactive or inconclusive; also: % of control where 0% means no effect; nearly all actives have a fitted effect of over 45% in size
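Cells were plated at 1500 per well in phenol red-free DMEM with 5% equine and 5% calf serum. Tebufenozide (100 nM final) and compounds were added, then ATPlite reagent, and luminescence was read.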
KDM4E inh = JMJD2E (human) inhibition. JMJD2E catalytic domain, FDH-coupled NADH fluorescence (FDH is formaldehyde dehydrogenase). Potency, µM (doses to about 57.1 µM), without a hit: top-dose activity change, negative = inhibition, actives largely listed as inhibitors. 230,000 compounds, 1.6% hits. AID 2147;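 also: 0% = wells with enzyme and -100% = buffer wells without enzyme; nearly all actives have a fitted effect of over 50% in size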
The depositor's hits bear a star; ? = inconclusive; nt = no result given; [ ] = another dose, or the depositor's remark. A selection: hits, their analogues and other compounds. The true share with any hit is near 9.2%. Unless noted, calls follow the shape of the dose curve; as a rule, active = well fitted inhibition curve with a large enough effect (not every such curve was filed as active); inconclusive = small, poorly fitted or top-dose-only effect, or another doubt; inactive = no such curve, though single readings can be large or run the other way. Potency is read from the fitted curve at half-maximal effect.

SMILES | LMNA splice mod | HTT aggregate | HPGD block | ALDH1A1 block | HTT ATP protect | KDM4E inh
COc1ccc(CCC(C)Nc2ccc(F)cc2)cc1 (stereo not drawn) | 6% | -9% | -13% | 6% | -6% | ?
CC(=O)[C@@H]1[C@@H]2C(=O)N(c3ccc(F)c(Cl)c3)C(=O)[C@@H]2C2c3ccccc3C=CN21 (stereo partly drawn) | -6% | 6% | 22µM* | 25µM* | -19%[0.074 µM] | ?
NCCC(=O)N[C@@H](Cc1cnc[nH]1)C(=O)O | nt | nt | -10% | 0% | 7%[1.9 µM] | 10%
Cc1noc(C)c1-c1cc(NCCN2CCOCC2)ncn1 | 0% | nt | nt | 20µM* | ? | nt
CCOc1ccc(CCNC(=O)COC(=O)c2nc3nc(C)cc(C)n3n2)cc1OCC | -8% | -2% | -5% | -2% | 19%[10 µM] | 7%
Cc1ccc(NC(=O)COC(=O)CCC(=O)c2ccc(C(C)(C)C)cc2)c([N+](=O)[O-])c1 | 10% | -15% | -21% | 0.5µM* | -6%[0.074 µM] | 8%
O=C(NCc1ccco1)c1ccc(-c2cccc(Cl)c2)o1 | nt | 42%[9.22 µM] | nt | ? | 24%[10 µM] | 1%
Cc1ccc(/C=C(/NC(=O)c2ccccc2)C(=O)NCCc2c[nH]c3ccccc23)o1 | 7% | 5% | -23% | 28µM* | -28% | -24%
O=C(O)c1ccc(CN2CCCCC2)o1 | -3% | 3% | -6% | 7% | 4%[10 µM] | 2%
NS(=O)(=O)c1ccc(NC(=S)N2CCN(c3ccc(Cl)c(Cl)c3)CC2)cc1 | ? | -24% | -7% | -9% | nt | 0%
C=C(CCC12O[C@H](C(=O)O)[C@@](O)(C(=O)O)[C@](C(=O)O)(O1)[C@H](OC(=O)/C=C/[C@@H](C)C[C@@H](C)CC)[C@H]2O)[C@@H](OC(C)=O)[C@H](C)Cc1ccccc1 | nt | nt | -19% | 0% | -77% | nt
Cn1cccc1CC(=O)NNC(=S)Nc1ccc(Cl)cc1Cl | -14% | 22% | 11µM* | 10µM* | 21%[10 µM] | 0%
O=C(CCCC(=O)OCC(=O)c1cccs1)Nc1ccc(Oc2ccccc2)cc1 | 6% | 15% | -26% | ? | -62% | 3%
O=C(N/N=C/c1ccncc1)C1C2CCCCCCC21 (stereo not drawn) | -10% | 18% | -9% | -1% | nt | 1%
O=[N+]([O-])c1ccc(N2CCCCCC2)c([N+](=O)[O-])c1 | -1% | 2% | -14% | -21% | -9%[10 µM] | 7%
CCOC(=O)c1c(C)oc2nc(C)nc(NCc3ccccc3Cl)c12 | -4%[46 µM] | nt | nt | nt | nt | nt
O=C(CSc1nnc(-c2c[nH]c3ccccc23)o1)c1ccc(-c2ccccc2)cc1 | -7% | -3% | -29% | 25% | -15%[10 µM] | -3%
CC(C)N1CCN(Cc2ccc(-c3ccccc3Cl)o2)CC1CCO (stereo not drawn) | 10%[46 µM] | -17%[9.22 µM] | nt | ? | -13%[10 µM] | 0%
O=C(CSc1nnc(-c2c[nH]c3ccccc23)o1)N1CCCCC1 | ? | 7% | 28µM* | ? | -35% | -13%
C/C(=N\NC(=S)NCc1ccccc1)c1ccccc1 | ? | -2% | -8% | -2% | 45%[10 µM] | -4%
S=C(NCc1ccco1)Nc1ccc(Cl)c(Cl)c1 | ? | ? | 3.2µM* | 25µM* | -53% | 8%
Cc1ccc2c(c1)C(=O)C(=O)N2CCCOc1ccccc1 | -13%[46 µM] | -1%[9.22 µM] | nt | 0.11µM* | 9%[10 µM] | 3%
Nn1c(Cc2cccc3ccccc23)nnc1SCCOc1ccc(F)cc1 | -10% | 3% | ? | 9% | 14%[10 µM] | -11%
O=C(COc1ccc(S(=O)(=O)NC2CCCCC2)cc1)NCCC1=CCCCC1 | 2% | -27% | -6% | 7.1µM* | 1%[10 µM] | -2%
O=C(Nc1ccc(Cc2ccncc2)cc1)c1cccc([N+](=O)[O-])c1 | ? | 12% | 1.4µM* | 7% | 10%[10 µM] | -3%
SMILES | LMNA splice mod | HTT aggregate | HPGD block | ALDH1A1 block | HTT ATP protect | KDM4E inh
COc1cccc(CC(NC(C)=O)C(=O)NC2CCN(c3nnnn3-c3ccccc3)CC2)c1OC (stereo not drawn) | -6%[46 µM] | 30% | nt | ? | -66% | 4%
COc1ccccc1C(=O)Nc1ccccc1C(=O)OCc1cc(=O)n2c(C)csc2n1 | 11%[46 µM] | nt | nt | nt | nt | nt
Cc1nn(-c2ccc(C(=O)O)cc2)c2c1C(=O)CC(C)(C)C2 | nt | 9%[9.22 µM] | nt | nt | 24%[10 µM] | 2%
C/C(=N/NC(=O)CSc1nc2ccccc2n1C)c1ccncc1 | nt | 4% | nt | 10µM* | -17% | -9%
O=C(NCc1ccco1)c1sc(=S)n2c1[nH]c(=O)c1ccccc12 | ? | -11% | nt | -19% | -5%[0.074 µM] | 2%
O=C(COC(=O)c1ccccc1Br)NCCN1C(=O)CSC1=O | -21%[46 µM] | 10% | nt | 14µM* | 1% | -3%
CN(C)C[C@@H](O)c1ccc(Cl)c2ccccc12 | nt | nt | -9% | -6%[13.5 µM] | -9%[10 µM] | nt
CCc1nnc(NC(=O)CSc2nc(-c3ccc(F)cc3)cc(-c3ccccc3)c2C#N)s1 | -16% | -18% | nt | 10µM* | -5%[10 µM] | -4%
Cc1ccc(/C([O-])=C(/C(=S)Nc2ccc(SC(F)F)cc2)[n+]2ccccc2)cc1[N+](=O)[O-] | -5%[46 µM] | -25% | nt | 4.5µM* | -5%[10 µM] | 0%
Cc1cc(N)ccc1-n1c(C)ccc1C | ? | 20% | -7% | 10µM* | 3% | ?
CCN(CC)C(=O)c1ccc2c(=O)n(CCOC)c(=S)[nH]c2c1 | 0% | -17% | 14µM* | 11µM* | 12% | -2%
O=C(C1=C(O)C(=O)N(CCOCCO)C1c1cccs1)c1cccs1 (stereo not drawn) | ? | 0% | -10% | 2.2µM* | -23%[0.074 µM] | ?
Cc1sc2nc(-c3cccnc3)nc(Cl)c2c1-c1ccccc1 | -14% | 6% | ? | ? | 6%[10 µM] | -1%
Cc1ccc(C2CC(c3cccs3)=NN2C(=O)CSC2=NN3CCCC(=O)N=C3S2)cc1 (stereo not drawn) | ? | 5% | -27% | 28µM* | -9%[10 µM] | ?
CN(CC(=O)Nc1ccccc1Cl)CC(=O)Nc1ccccc1[N+](=O)[O-] | ? | 1% | nt | -8% | 23%[10 µM] | -16%
CCOC(=O)C1CCCN(C(=O)c2ccc(CNc3c(N4CCC(C)CC4)c(=O)c3=O)cc2)C1 (stereo not drawn) | -9% | 2% | 10µM* | ? | -7% | 0%
CCOc1cc(CNCCSc2nnnn2-c2ccccc2)cc(Cl)c1OC | 5%[46 µM] | nt | nt | nt | nt | nt
COC(=O)C(CC(C)C)NC(=O)c1ccc([N+](=O)[O-])c(C)c1 (stereo not drawn) | -3% | -4% | -7% | 0% | 30% | 2%
Cc1ccc(S(=O)(=O)N[C@H]2COC(=O)C/C=C\[C@@H](C)[C@H](NS(=O)(=O)c3ccc(C)cc3)COC(=O)C/C=C\[C@H]2C)cc1 | nt | nt | nt | 15%[13.5 µM] | 0%[10 µM] | nt
CCOC(=O)C1=C(C)NC(=S)NC1c1cccc(O)c1 (stereo not drawn) | nt | nt | ? | 1.1µM* | 3% | 9%
